Results taken from PubChem BioAssay (NCI).
“And” between values parts separate entries of the source, which are not always exact repeats. Equal entries are not always repeated. This is part of a sample that, as a whole, favours compounds with a hit. Of some 83,000 tested, about 20% had one in any assay.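 Each cell line was grown in a 96-well plate and treated with one concentration of compound for 48 hours. Values below 10 were considered active.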 The source made the active and inactive calls.

Key:
Test in all cases: NCI-60 one-dose screen, 48 h (100 = growth as untreated, 0 = no growth, -100 = all killed)
HCT-15 colon = test system: HCT-15 colon
HT29 colon = test system: HT29 colon
SNB-75 CNS = test system: SNB-75 CNS
SNB-19 CNS = test system: SNB-19 CNS
U251 CNS = test system: U251 CNS
PC-3 prostate = test system: PC-3 prostate
SK-MEL-5 melanoma = test system: SK-MEL-5 melanoma
UACC-62 melanoma = test system: UACC-62 melanoma
LOX IMVI melanoma = test system: LOX IMVI melanoma
SK-MEL-28 melanoma = test system: SK-MEL-28 melanoma

Measured: growth

CC(C)(C)c1cc(NC(=O)Cc2ccc(-c3cnc4cc(-c5cnn(CCN6CCOCC6)c5)ccc4n3)cc2)no1
active: HCT-15 colon; 10 µM 9.24% | HCT-15 colon; 30 µM 7.76% | SNB-75 CNS; 10 µM -0.488% | SNB-75 CNS; 30 µM -1.06% | SK-MEL-5 melanoma; 10 µM unless noted 9.52% | LOX IMVI melanoma; 30 µM 8.41%
inactive: HT29 colon; 10 µM 25.9% | HT29 colon; 30 µM 31.2% | SNB-19 CNS; 10 µM 42.4% | SNB-19 CNS; 30 µM 44% | U251 CNS; 10 µM 22.1% | U251 CNS; 30 µM 33.4% | PC-3 prostate; 10 µM 24.7% | PC-3 prostate; 30 µM 23.9% | UACC-62 melanoma; 10 µM 16.3% | UACC-62 melanoma; 30 µM 19.6% | LOX IMVI melanoma; 10 µM 17.7% | SK-MEL-28 melanoma; 10 µM 29.4% | SK-MEL-28 melanoma; 30 µM 30.3%

COc1ccc(Cl)cc1C(=O)NCCc1ccc(S(=O)(=O)NC(=O)NC2CCCCC2)cc1
inactive: HCT-15 colon; 10 µM 109% and 108% | HCT-15 colon; 100 µM 42.6% | HT29 colon; 10 µM 127% and 131% | HT29 colon; 100 µM 77% | SNB-75 CNS; 10 µM 104% and 94% | SNB-75 CNS; 100 µM 67.4% | SNB-19 CNS; 10 µM 104% and 97.9% | SNB-19 CNS; 100 µM 68.5% | U251 CNS; 10 µM 94.3% and 98.7% | U251 CNS; 100 µM 60.3% | PC-3 prostate; 10 µM 93.2% and 110% | PC-3 prostate; 100 µM 52.8% | SK-MEL-5 melanoma; 10 µM 101% and 96.2% | SK-MEL-5 melanoma; 100 µM 45.5% | UACC-62 melanoma; 10 µM 83.8% and 92.1% | UACC-62 melanoma; 100 µM 51.2% | LOX IMVI melanoma; 10 µM 102% and 95.9% | LOX IMVI melanoma; 100 µM 64.7%

O=C(O)CCCCc1ccc([N+](=O)[O-])cc1
inactive: HCT-15 colon; 10 µM unless noted 101% | HT29 colon; 10 µM unless noted 105% and 98.1% | SNB-75 CNS; 10 µM unless noted 98.7% and 89.7% | SNB-19 CNS; 10 µM unless noted 101% and 105% | U251 CNS; 10 µM unless noted 97.4% and 108% | PC-3 prostate; 10 µM unless noted 88.5% and 86.5% | SK-MEL-5 melanoma; 10 µM unless noted 107% and 105% | UACC-62 melanoma; 10 µM unless noted 104% and 90.4% | LOX IMVI melanoma; 10 µM unless noted 92.7% and 107%

OCc1ccccn1
inactive: HCT-15 colon; 10 µM unless noted 109% | HT29 colon; 10 µM unless noted 104% | SNB-75 CNS; 10 µM unless noted 74.5% | SNB-19 CNS; 10 µM unless noted 109% | U251 CNS; 10 µM unless noted 102% | PC-3 prostate; 10 µM unless noted 97.8% | SK-MEL-5 melanoma; 10 µM unless noted 99.8% | UACC-62 melanoma; 10 µM unless noted 103% | LOX IMVI melanoma; 10 µM unless noted 102%

Cn1c(SSc2ccc(-c3cccnc3)n2C)ccc1-c1cccnc1
inactive: HCT-15 colon; 10 µM unless noted 111% and 104% | HT29 colon; 10 µM unless noted 110% and 115% | SNB-75 CNS; 10 µM unless noted 89.4% and 97.7% | SNB-19 CNS; 10 µM unless noted 110% and 109% | U251 CNS; 10 µM unless noted 72.6% and 106% | PC-3 prostate; 10 µM unless noted 65% and 68.2% | SK-MEL-5 melanoma; 10 µM unless noted 95.6% and 91.6% | UACC-62 melanoma; 10 µM unless noted 82.5% and 109% | LOX IMVI melanoma; 10 µM unless noted 59% and 98.2%

Cc1cc(O)c(C(C)C)cc1N
inactive: HCT-15 colon; 10 µM unless noted 101% and 104% | HT29 colon; 10 µM unless noted 101% and 116% | SNB-75 CNS; 10 µM unless noted 79% and 97% | SNB-19 CNS; 10 µM unless noted 117% | U251 CNS; 10 µM unless noted 104% and 103% | PC-3 prostate; 10 µM unless noted 106% and 98.4% | SK-MEL-5 melanoma; 10 µM unless noted 106% and 98.9% | UACC-62 melanoma; 10 µM unless noted 97.5% and 111% | LOX IMVI melanoma; 10 µM unless noted 98.1% and 94.7%

OC(CSc1ccccc1)CN1CCN(c2cccc(Cl)c2)CC1 (stereo not given)
inactive: HCT-15 colon; 10 µM unless noted 105% and 101% | HT29 colon; 10 µM unless noted 104% and 96.5% | SNB-75 CNS; 10 µM unless noted 91.7% and 102% | SNB-19 CNS; 10 µM unless noted 100% and 111% | U251 CNS; 10 µM unless noted 95% and 102% | PC-3 prostate; 10 µM unless noted 92.9% and 97.8% | SK-MEL-5 melanoma; 10 µM unless noted 97.4% and 96.8% | UACC-62 melanoma; 10 µM unless noted 92.2% and 96.9% | LOX IMVI melanoma; 10 µM unless noted 96.7% and 96.3%

CCCCCCCCCCCCCCCc1ccc(Cl)c(O)c1Cl (tested in a mixture with another compound)
inactive: HCT-15 colon; 0.25 µM 76.6% | HCT-15 colon; 10 µM 109% | HT29 colon; 0.25 µM 43.1% | HT29 colon; 10 µM 88% | SNB-75 CNS; 0.25 µM 36.6% | SNB-75 CNS; 10 µM 94.2% | SNB-19 CNS; 0.25 µM 10.8% | SNB-19 CNS; 10 µM 111% | U251 CNS; 0.25 µM 13% | U251 CNS; 10 µM 92.9% | PC-3 prostate; 0.25 µM 59.5% | PC-3 prostate; 10 µM 90.4% | SK-MEL-5 melanoma; 10 µM unless noted 87.7% | UACC-62 melanoma; 10 µM unless noted 22.8% [0.25 µM] | LOX IMVI melanoma; 0.25 µM 19.4% | LOX IMVI melanoma; 10 µM 99.2% | SK-MEL-28 melanoma; 0.25 µM 51.3% | SK-MEL-28 melanoma; 10 µM 109%
